This passage reports Potency results from PubChem BioAssay AID504834 (National Center for Advancing Translational Sciences (NCATS), 2011).

Molecules are shown by their SMILES. Where “and” joins values, the source holds several entries; their conditions need not be identical. Identical values can stand only once. Among all 320,000 compounds or so, about 22,000 (6.9%) were called active. Inconclusive results (about 27%) are left out. Calls follow the shape of the dose curve; as a rule, active = well fitted inhibition curve with a large enough effect; inconclusive = small, poorly fitted or top-dose-only effect, or another doubt; inactive = no such curve, though single readings can be large or run the other way. Shown is part of a subset that was picked to be rich in actives. Entries that show only a call come without a potency. A structure can be active in one record and inactive in another.
Potency is read from the fitted curve at half-maximal effect.

A short description of this assay: Primary qHTS for delayed death inhibitors of the malarial parasite plastid, 96 hour incubation. The following applies: P. falciparum luciferase reporter growth; series mostly up to 28.7 µM. An outline of the steps:
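Parasite growth measured via integrated firefly luciferase reporter in P. falciparum. Infected erythrocytes at 2% hematocrit, 0.05% parasitemia final were treated 96 hours at 37 C under 5% CO2, and luminescence was read.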
On the technique in general: In qHTS, concentration-response curves come from the screen itself.
Turning to `O=C(NCc1ccccc1Cl)c1ccc2c(=O)n(CC3CCCO3)c(=S)[nH]c2c1` (centres undefined), the Potency entry was “inactive”.

With `CCCOc1ccc(NC(=O)C2OC3OC(C)(C)OC3C3OC(C)(C)OC23)cc1` (centres undefined), the Potency was 10.4 µM (active). Under `CCOc1ccc(N(C)Cc2cc(=O)oc3ccc(OC)cc23)cc1` stands “inactive”. Under `CC(=O)OCc1cc2cc(C)ccc2[nH]c1=O` stands “inactive”; under `O=C(c1ccco1)N1CCN(Cc2cccc(C(F)(F)F)c2)CC1`, “inactive”. For `CC1(C)CC(=O)C=C(c2ccc(Cl)c(C(F)(F)F)c2)C1` the value was 5.86 µM (active); for `COC(=O)c1ccc(CN2C(=O)NC(c3ccccc3)(c3ccccc3)C2=O)o1`, “inactive”; for `CC(=O)c1c(C)[nH]c(=S)c(C#N)c1-c1ccc(F)cc1`, “inactive”.

Regarding `Cc1oc2cc(Br)c(O)c(Br)c2c1C(=O)c1ccccc1`, the Potency result is “inactive”. For `CCN(CC)S(=O)(=O)c1ccc(N2CCN(C)CC2)c(NC(=O)Nc2ccccc2F)c1` the value was 13.1 µM (active).

With `O=[N+]([O-])c1cccc(S(=O)(=O)NCc2ccccn2)c1`, the Potency entry is “inactive”.

On to `COc1ccccc1/C=C/C(=O)OCC(=O)NC1CCCCCC1`, for which the Potency entry was “inactive”. As for `CCOc1ccc(NC(=O)CCC(=O)NNC(=O)NC2CCCCC2)cc1`, the Potency entry was “inactive”.

With `COCCn1c(SCC(=O)Nc2nc(C)cs2)nnc1C(C)C`, the Potency entry was “inactive”.

Take `CSc1ccc(CNC(=O)c2ccc(NC(=O)C3=CSCCO3)cc2)cc1`: the Potency is 7.38 µM (active).

Take `Nc1c(C(=O)OCC(=O)Nc2ccc(OC(F)F)cc2)[nH]c(=O)[nH]c1=O`: the Potency entry is “inactive”. Regarding `CCCCC(=O)NNC(=S)NC(=O)C(c1ccccc1)c1ccccc1`, the Potency result is “inactive”. In the case of `COc1ccc(C(C(=O)NC2CCCCC2)N(C(=O)c2snc(C(N)=O)c2N)c2ccccc2OC)cc1` (centres undefined), the Potency entry was “inactive”. With `COC(=O)c1cc(NC(=O)c2ccco2)ccc1N1CCOCC1`, the Potency entry was “inactive”.

For the compound `OCCC1CN(Cc2ccc3nsnc3c2)CCN1C1CCCCC1` (centres undefined), the Potency is 10.4 µM (active). As to `COc1ccccc1N(CC(=O)N1CCCCC1)S(=O)(=O)c1ccccc1`, the Potency was 11.7 µM (active).

Take `O=C(Nc1ccccc1)N1CCN(C2c3ccccc3-c3ccccc32)CC1`: the Potency is 2.62 µM (active). Under `CC(=O)N1CCc2cc(S(=O)(=O)Nc3ccccc3N3CCN(C)CC3)ccc21` stands “inactive”; under `Cc1ccc2nc(SCC(=O)N3CC(C)OC(C)C3)nc(=O)n2c1` (centres undefined), “inactive”. As for `CC(=O)Nc1ccc(C(=O)N(C2=NC(C)CS2)c2ccc(Cl)cc2)cc1` (centres undefined), the Potency entry was “inactive”.

`COc1ccc(N(C)C(=O)C2CCN(S(=O)(=O)c3cccc4nsnc34)CC2)cc1`: the Potency result was “inactive”. For `CN(C)Cc1c(C(=O)N/N=C/c2ccccc2OCc2ccc(F)cc2)nnn1-c1nonc1N`, the Potency result is “inactive”. Under `CCOc1ccc(C(CC(=O)O)NC(=O)COc2ccccc2)cc1` (centres undefined) stands 10.4 µM (active); under `O=C1CC(NNc2ccccc2)C(=O)N1c1cccc(Cl)c1` (centres undefined), “inactive”; under `O=C(COc1ccc(Cl)cc1)Nc1ccc2oc(=O)ccc2c1`, “inactive”. For `O=S(=O)(Nc1cccc(-c2ccc(N3CCOCC3)nn2)c1)c1ccc(Cl)c(Cl)c1` the value was “inactive”.

In the case of `COc1ccc(NC(=O)CCCN2C(=O)C(c3ccccc3)Oc3cccnc32)cc1` (centres undefined), the Potency entry is “inactive”. Under `CCOc1cc(/C=N/NC(=O)OC)ccc1OCCSc1ccc(Cl)cc1` stands 10.4 µM (active); under `O=C(C1CC1)N1N=C(c2ccc(Br)cc2)CC1(O)C(F)(F)F` (centres undefined), “inactive”; under `O=C(CCN1C(=O)C2CCCCC2C1=O)Nc1ccc(OC(F)F)cc1` (centres undefined), “inactive”. With `O=C(Nc1ccccc1)N1CCN(C(=O)Nc2ccccc2)CC1`, the Potency result is “inactive”.

For the compound `O=C(CCS(=O)(=O)Cc1ccccc1)Nc1ccc2c(c1)OCCO2`, the Potency is 2.94 µM (active). Under `CN(C)c1ccc(NC(=O)CN2C3CCCC2CC(NC(=O)c2ccccc2)C3)cc1` (centres undefined) stands “inactive”; under `Cc1ccc(C)c(S(=O)(=O)Nc2cccc(-n3cnnn3)c2)c1`, “inactive”; under `CC(=O)c1ccccc1NC(=O)C1CC(=O)N(c2ccc3c(c2)OCCO3)C1` (centres undefined), “inactive”.

`Cc1cc2nc3n(c2cc1C)CC1CC(C(=O)NCCC(C)C)N(C)C31` (centres undefined): the Potency entry is “inactive”. For `O=C(O)[C@@H](S)[C@H](S)C(=O)O` the value was 1.69 µM (active); for `CN(C)c1ccc(-c2nnc(-c3cccnc3)o2)cc1`, “inactive”; for `Cc1cccc(C)c1NC(=O)CSc1nnc(-c2ccccc2)n1Cc1ccc2c(c1)OCO2`, “inactive”.

As to `O=C(CSc1nnc(CN2CCCC2)n1-c1ccc(F)cc1)c1ccc2c(c1)OCO2`, the Potency entry was “inactive”.

On to `Cc1ccc(NC(=O)C2CCCN2S(=O)(=O)c2cccc3cccnc23)c(C)c1` (centres undefined), for which the Potency entry is “inactive”.

For `Cc1ccc(S(=O)(=O)CCC(=O)OCC(=O)N(C)C2CCS(=O)(=O)C2)cc1` (centres undefined), the Potency result was “inactive”.

For the compound `CCOC(=O)C1=C(c2ccccc2)NC(=O)NC1c1cc(OCC)c(O)c([N+](=O)[O-])c1` (centres undefined), the Potency result is “inactive”. Under `COc1cc2c(cc1NC(=O)COC(=O)/C=C/c1ccccc1)oc1ccccc12` stands “inactive”; under `Cc1csc(NC(=O)CSc2nnc(-c3cccnc3)o2)n1`, “inactive”; under `CCC(=O)Nc1ccc(C(=O)Nc2ccc3c(c2)C(=O)N(CC2CCCO2)C3=O)cc1` (centres undefined), “inactive”.

In the case of `Cc1ccc(NC(=O)/C(=C\c2ccccc2)NC(=O)c2ccco2)cc1`, the Potency entry is “inactive”. Under `COc1ccc([N+](=O)[O-])cc1N(CC(O)CN(CC(C)C)CC(C)C)S(=O)(=O)c1ccc(C)cc1` (centres undefined) stands “inactive”; under `Brc1ccccc1/C=N/Nc1nc2ccccc2o1`, “inactive”; under `CCOC(=O)N1CCN(Cc2nc(Cc3cccc(C(F)(F)F)c3)no2)CC1`, 9.28 µM (active). For `O=C1CCC(C(=O)N2CCCCO2)CN1Cc1cccc(C(F)(F)F)c1` (centres undefined) the value was “inactive”; for `Cc1ccc(C2SCC(=O)N2c2ccccc2)cc1` (centres undefined), “inactive”; for `CC(=O)Nc1ccc(NC(=O)COc2ccc(-c3ccccc3)cc2)cc1`, “inactive”. For the compound `Cc1cccc(NC(=O)Nc2nnc(-c3ccccc3)o2)c1`, the Potency result was “inactive”.

Take `CCC(=O)Nc1ccccc1N1CCN(S(C)(=O)=O)CC1`: the Potency result is “inactive”. Regarding `Cc1cccc(OP(=O)(Oc2cccc(C)c2)OC(c2ccccc2)C(F)(F)F)c1` (centres undefined), the Potency is 13.1 µM (active).

As for `CC1CC(C)CN(S(=O)(=O)c2cccc3nonc23)C1` (centres undefined), the Potency result was “inactive”. For `CCO[C@H]1OC(C(=O)N2CCCCCCC2)=C[C@@H](c2ccc(C(F)(F)F)cc2)[C@@H]1CCCO`, the Potency is 3.29 µM (active). Under `Cc1sc2ncn(CC(=O)NCCN(C)C)c(=O)c2c1S(=O)(=O)N1CCC(C)CC1` stands “inactive”.

Regarding `O=C(NC1CCCC1)C1CCN(C(=O)Nc2cccc(Cl)c2)CC1`, the Potency entry was “inactive”.

As to `CS(=O)(=O)N1CCN(C(=O)c2cc3ccccc3oc2=O)CC1`, the Potency entry is “inactive”. `Cc1cccc(NC(=O)CSc2nnc(CCNC(=O)OC(C)(C)C)o2)c1C`: the Potency result is “inactive”.

In the case of `Cc1ccc(NC(=O)NC(=O)c2ccccc2)cc1F`, the Potency result was “inactive”. For `COc1ccc(-n2c(C)cc(C(=O)CN3C(=O)NC4(CCc5ccccc54)C3=O)c2C)cc1` (centres undefined) the value was 1.17 µM (active); for `COc1ccc(OCc2cccc(C(=O)N3CCCC3)c2)cc1`, “inactive”; for `O=C(CCNS(=O)(=O)c1ccccc1)NCCCc1ccccc1`, “inactive”. Under `CC1CC(C)CN(CCCNC(=O)Cn2ncc3c([nH]c4ccccc43)c2=O)C1` (centres undefined) stands “inactive”; under `CCc1cccc(CC)c1NC(=S)Nc1ccc2cn[nH]c2c1`, “inactive”; under `CCOc1ccc(NC(=O)CCC(=O)N/N=C/c2ccc([N+](=O)[O-])s2)cc1`, 4.15 µM (active).

Consider `CC(OC(=O)CCCc1c[nH]c2ccccc12)C(=O)Nc1ccc(S(N)(=O)=O)cc1` (centres undefined), for which the Potency result is “inactive”. For `COc1cc(F)c(C2=CC(=O)CC(C)(C)C2)cc1F` the value was “inactive”.

In the case of `NNC(=O)CNC(c1ccccc1)c1cc(Cl)ccc1NC(=O)c1ccccc1` (centres undefined), the Potency result is “inactive”.

In the case of `O=C(CCC(=O)n1ncc2ccccc21)NCc1ccccc1Cl`, the Potency entry is “inactive”. For `CC(=O)c1ccc(N2CCN(C(=O)c3ccc(Cl)c(S(=O)(=O)NC4CC4)c3)CC2)c(F)c1` the value was “inactive”; for `Cc1ccc(-c2cn(S(=O)(=O)c3cccc([N+](=O)[O-])c3)nc2N)cc1`, 6.57 µM (active). For `COc1ccc(C(=O)Nc2sc(C)c(C)c2CN2CCOCC2)cc1` the value was “inactive”; for `COc1ccc(C(CNC(=O)COc2ccc([N+](=O)[O-])cc2)N2CCCCC2)cc1` (centres undefined), “inactive”.

`CCCC[N+]1(C)C2CC(OC(=O)C(CO)c3ccccc3)CC1C1OC12` (centres undefined): the Potency entry was “inactive and 1.2 µM (active)”. For `COc1ccc(S(=O)(=O)NCC(c2ccco2)N2CCOCC2)cc1` (centres undefined) the value was “inactive”; for `Cc1nn(CC(=O)N2CCCCC2)c(=O)c2nn(-c3ccccc3)c(C)c12`, “inactive”; for `Cc1ccc(-n2c(SCC(=O)N3CCC(C(=O)O)CC3)nc3ccccc3c2=O)cc1C`, “inactive”. For `Cc1ccc2[nH]c(=O)c(CN(CC3COCCO3)C(=O)Nc3ccccc3C)cc2c1` (centres undefined) the value was 0.465 µM (active); for `CCN(CC(=O)Nc1ccccc1C(F)(F)F)C(=O)CSCc1c(C)noc1C`, “inactive”. Consider `Cc1nnsc1C(=O)NCc1c(F)cccc1Cl`, for which the Potency entry was “inactive”. For `Cc1ccc(S(=O)(=O)N/N=C(\c2ccccc2)C2CC2)cc1` the value was “inactive”; for `COc1ccc(CCNC(=O)CCNS(=O)(=O)c2cc(Br)cnc2N)cc1OC`, “inactive”. Consider `COC(=O)CNC(=O)c1cc(-c2ccncc2)nc2ccccc12`, for which the Potency entry is “inactive”.

As for `CC(C)c1c(O)nc(SCCOc2ccc(Cl)cc2)[nH]c1=O`, the Potency entry is “inactive”.

With `O=[N+]([O-])c1ccc2oc(-c3cccc(O)c3)nc2c1`, the Potency entry was “inactive”.

Consider `CCC(C)(C)NC(=O)C(c1ccc(OC)cc1)N(C(=O)CCC(=O)Nc1cc(C)on1)c1ccc(OC)cc1OC` (centres undefined), for which the Potency result was “inactive”. For `CCNCc1cc2cc(C)ccc2[nH]c1=O` the value was “inactive”; for `COC(=O)C1=C(c2ccc(F)cc2F)C[C@@H]2CC[C@H]1N2C(=O)NC1CC1`, “inactive”.

Consider `Cc1cc(C(=O)NCCc2ccc(Cl)cc2)n(-c2ccccc2)n1`, for which the Potency entry is “inactive”. For `CN(CC(=O)NC(=O)Nc1ccccc1F)Cc1ccccc1` the value was “inactive”.

As to `Cc1cc(NC(=O)CCC(=O)N(CC(=O)NCC2CCCO2)c2ccccc2)no1` (centres undefined), the Potency entry was “inactive”. Under `c1ccc(C2CNCc3c2ccc2ccccc32)cc1` (centres undefined) stands 9.28 µM (active).

As to `COc1ccc2oc(=O)cc(-c3cc4ccccc4o3)c2c1`, the Potency result was “inactive”. Under `CC1=NN(c2cccc(Cl)c2)C(=O)C12CC(C)=C(C)CS2` (centres undefined) stands 3.7 µM (active); under `O=C(Nc1ccnn1C1CCN(Cc2cccc(OCCO)c2)CC1)C1CCCC1`, “inactive”.
